# NS1 function inh: qHTS Assay for Inhibitors of Influenza NS1 Protein Function | Potency, µM (titrated, usually from 46.1 µM), without a hit: top-dose activity, positive = more growth | actives 0.4% (n = 270,000) | AID 2326, 2010; note: potency is the fitted concentration of half-maximal effect; actives are rising curves; nearly all actives have a fitted effect of over 50% in size
#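 OD600 was taken as the measure of yeast growth restored by compound in an NS1-expressing S. cerevisiae strain. Cells had been washed out of glucose medium and diluted 1:100 into galactose -URA medium, pH 6.0.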
# Sm TGR block: qHTS Assay for the Inhibitors of Schistosoma Mansoni Peroxiredoxins; purified TGR, DTNB reduction, TNB absorbance 405 nm; Potency, µM (top dose mostly 114 µM), without a hit: top-dose activity change, negative = inhibition, actives largely listed as inhibitors; actives 3% (n = 360,000); AID 485364, 2010; active = well fitted curve in the direction sought with a large enough effect; inconclusive = small, poorly fitted or top-dose-only effect, or another doubt; inactive = no such curve, though single readings can be large; an effect the other way counts as inactive or inconclusive; note: potency is the fitted concentration of half-maximal effect; % is set by controls: 0 for no effect and ±100 for the full control effect; nearly all actives have a fitted effect of over 60% in size
#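 Kinetic colorimetric format: TGR-catalysed, NADPH-driven DTNB reduction monitored via TNB absorbance. Enzyme dispensed at 20 nM; compound exposure 15 min at room temperature before reaction start.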
# SARS PLP yeast: qHTS of Yeast-based Assay for SARS-CoV PLP; S. cerevisiae expressing SARS-CoV PLpro, growth rescue; Potency, µM (series often up to 32.9 µM), without a hit: top-dose activity, positive = growth rescue, usual class: activators; actives 0.19% (n = 330,000); AID 485353, 2010; note: potency is the fitted concentration of half-maximal effect; 0% is about no effect; nearly all actives have a fitted effect of over 55% in size
# Tb PYK inh: qHTS of Trypanosoma Brucei Inhibitors. pyruvate kinase (Trypanosoma brucei), Q57TT1. TbPYK enzyme, Kinase-Glo Plus ATP luminescence, 45 min. Potency, µM (series often up to 76.8 µM), for the others: at the top dose activity, negative = inhibition, most hits filed as inhibitors. actives 0.12% (n = 410,000). AID 624173, 2012; active = well fitted curve in the direction sought with a large enough effect; inconclusive = small, poorly fitted or top-dose-only effect, or another doubt; inactive = no such curve, though single readings can be large; an effect the other way counts as inactive or inconclusive; note: potency is the fitted concentration of half-maximal effect; % is set by controls: 0 for no effect and ±100 for the full control effect; nearly all actives have a fitted effect of over 50% in size
#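 In this concentration-response screen, enzyme-free wells defined baseline while DMSO plates tracked drift. Each reaction combined TbPYK, substrate, compound and 130 uM ADP for 45 min at room temperature. Kinase-Glo Plus luminescence gave the signal.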
# LmPK inh: qHTS Assay for Inhibitors of Leishmania Mexicana Pyruvate Kinase (LmPK) | purified LmPK, Kinase-Glo ATP luminescence, 1 h | Potency, µM (series often up to 57.5 µM), for inactives: top-dose activity change, negative = inhibition, most hits filed as inhibitors | actives 0.37% (n = 290,000) | AID 1721, 2009; active = well fitted curve in the direction sought with a large enough effect; inconclusive = small, poorly fitted or top-dose-only effect, or another doubt; inactive = no such curve, though single readings can be large; an effect the other way counts as inactive or inconclusive; note: potency is the fitted concentration of half-maximal effect; % is set by controls: 0 for no effect and ±100 for the full control effect
# Target sequence (Q27686 whole entry, looked up): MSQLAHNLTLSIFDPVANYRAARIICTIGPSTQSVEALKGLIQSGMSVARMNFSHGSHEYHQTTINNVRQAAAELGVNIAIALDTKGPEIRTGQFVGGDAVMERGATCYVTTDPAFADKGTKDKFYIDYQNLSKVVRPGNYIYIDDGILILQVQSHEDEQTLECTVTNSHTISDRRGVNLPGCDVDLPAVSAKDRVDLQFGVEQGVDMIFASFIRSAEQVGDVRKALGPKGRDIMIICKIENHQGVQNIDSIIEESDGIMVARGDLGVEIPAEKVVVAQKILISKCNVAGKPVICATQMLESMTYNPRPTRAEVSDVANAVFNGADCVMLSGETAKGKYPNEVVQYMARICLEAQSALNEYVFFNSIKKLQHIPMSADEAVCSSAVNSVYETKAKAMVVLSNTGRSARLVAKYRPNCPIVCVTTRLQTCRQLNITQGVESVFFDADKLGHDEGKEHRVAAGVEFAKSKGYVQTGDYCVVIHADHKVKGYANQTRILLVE
#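 Screened at intermediate enzyme activity to detect both inhibitors and activators: LmPK at 0.1 nM, with a 0.5 nM enzyme column as activation reference. PEP 0.5 mM, ADP 0.1 mM; ATP detected by luminescence after 1 h.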
# RE007 growth inh: qHTS Assay for Inhibitors of the HIV-1 protein Vpr. S. pombe RE007 Vpr strain, BacTiter-Glo ATP luminescence, 24 h. Potency, µM (doses to about 92.2 µM), without a hit: top-dose activity change, negative = less growth, hits mostly inhibitors. actives 0.21% (n = 360,000). AID 651644, 2012; active = well fitted falling curve with a large enough effect; inconclusive = small, poorly fitted or top-dose-only effect; inactive = no such curve, though single readings can be large or run the other way; note: potency is the fitted concentration of half-maximal effect; % is set by controls: 0 for no effect and ±100 for the full control effect; nearly all actives have a fitted effect of over 50% in size
#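 Fission yeast strain RE007, carrying one chromosomally integrated HIV-1 vpr copy, was seeded at OD 0.01 in PMG+AL medium with 23 nL pinned compound. After 24 h at 30 °C and 99% humidity, viability was read by BacTiter-Glo luminescence.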
# Flu NS1 inh: Assay for Inhibitors of Influenza NS1 Protein Function: Hit Validation. activity change, negative = inhibition, % at 32.9 µM. AID 492980, 2010. influenza NS1 function cell assay, 15-point titration. 1,400 tested, under 10 active. shares compounds with NS1 function inh; note: 0% is about no effect
# PR8 titer: Assay for Inhibitors of Influenza NS1 Protein Function: Influenza virus replication assay in MDCK cells infected with virus A/PR/8/34; virus titer (log TCID50), log10 TCID50 at 5 µM; actives 30% (n = 95); MDCK infected influenza A/PR/8/34, virus titer TCID50; active compounds read low; shares compounds with NS1 function inh; call rule not given here
# Numbers without * were called inactive; ? = inconclusive; . = no result shown; [ ] = another dose, or the depositor's remark. Shown are actives, neighbours in structure and some others; about 3.3% of the full set was active somewhere. Unless noted, calls come from the whole dose curve.
SMILES,NS1 function inh,Sm TGR block,SARS PLP yeast,Tb PYK inh,LmPK inh,RE007 growth inh,Flu NS1 inh,others
Cc1cc(-n2c(C)cc(C(=O)CSc3nnnn3-c3ccccc3)c2C)no1,-4%,-27%,-6%,0%,1%,40%,.,
Cc1cccc(-n2ccnc2CN2CCN(C3CCCC3)C(CCO)C2)c1 (configuration not stated),4%,?,1%,-1%,6%,-5%,.,
CC1(C)Cc2c(C#N)c(NCCc3ccccc3)nc(-c3ccco3)c2CO1,7%,?,-1%,?,-1%,?,.,
N=C(c1ccc2ccccc2c1)c1ccccc1Cc1ccccc1,-13%,.,.,.,.,.,.,
O=C1C=CC(=O)C(C2=C3C(=O)N(CCc4ccccc4)CC(=O)N3CCC2)=C1,14µM*,0.28µM*,-1%,2.5µM*,?,-11%,3,
Cc1nc2ccc(S(=O)(=O)Nc3cccc(-c4nc5cccnc5s4)c3)cc2s1,11µM*,5%,-28%,3%,5%,-5%,-34,
Cc1ccc(Nc2nc3ccccc3nc2Nc2c(C)n(C)n(-c3ccccc3)c2=O)cc1,11%,-12%,6%,-3%,-1%,-7%,.,
CCCCc1cc2c(cn1)=C(OC(=O)c1ccco1)C(C)(OC(=O)CC)C(=O)C=2 (configuration not stated),.,.,.,.,1%[11.5 µM],.,.,
NC(N)=NN=C(/C=C/c1ccc([N+](=O)[O-])o1)/C=C/c1ccc([N+](=O)[O-])o1,.,.,.,3%,.,.,.,
O=S(=O)(c1ccccc1)c1cccc(S(=O)(=O)N2CCCCC2)c1,2µM*,0%,12%,-3%,-2%,55%,-12,
COCCn1nnnc1C(c1ccccc1)N1CCN(Cc2ccc3c(c2)OCO3)CC1 (configuration not stated),4.5µM*,-25%,0%,0%,7%,2%,-4,
CC(=O)Nc1ccc(Cl)c(C(N)=O)c1,10%,7%,3%,2%,3%,-3%,.,
COc1ccc(CCNC(=O)Cn2ccc3cc(S(=O)(=O)N4CCCC4)ccc32)cc1OC,2.5µM*,-24%,7%,4%,4%,6%,-5,
O=C(Nc1cc(Oc2ccccc2)cc([N+](=O)[O-])c1)C12CC3CC(C1)CC(n1cnc(Cl)n1)(C3)C2,2.2µM*,8%,0%,6%,2%,17%,?,
CCOc1ccc(S(=O)(=O)c2c(C(=O)c3ccc(C)cc3)cnc3cc4c(cc23)OCCO4)cc1,14µM*,-4%,-2%,-2%,-2%,15%,-14,
O=C(CSc1nnc(-c2ccccc2)n1C1CCCCC1)Nc1ccc(S(=O)(=O)Nc2ccccn2)cc1,?,-2%,0%,-7%,0%,2%,-9,
CC1CCN(C(=O)C2COc3ccccc3C2)CC1 (configuration not stated),.,1%,.,1%,.,.,.,
COc1ccc(S(=O)(=O)Nc2cc(C(=O)NC3CCCCCC3)ccc2N2CCOCC2)cc1,10µM*,3%,14%,2%,-3%,14%,1,
